The list is not random: actives were taken first. Their share in the collection is about 9%.
IMPase inh: qHTS Assay for Identifying the Cell-Membrane Permeable IMPase Inhibitors. Inositol monophosphatase 1 (Rattus norvegicus), P97697. CHO-M1 cells, IP1 accumulation, HTRF TR-FRET ratio. inhibition (IP1 accumulation), % at 46.1 µM. 120,000 tested, under 10 active. AID 901, 2007; active means well fitted curve in the direction sought with a large enough effect in the signal ratio, not every such curve was filed as active; inconclusive means small, poorly fitted or top-dose-only effect, or a change in a side signal; inactive means no such curve, though single readings can be large or run the other way; the % refers to the signal ratio;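 further: cells stimulated with carbachol in lithium chloride buffer; plate controls were DMSO basal wells for no effect and reference inhibitor wells for full effect; higher means more IMPase inhibition seen as more IP1 and lower FRET ratio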
Target sequence (P97697 whole entry, looked up): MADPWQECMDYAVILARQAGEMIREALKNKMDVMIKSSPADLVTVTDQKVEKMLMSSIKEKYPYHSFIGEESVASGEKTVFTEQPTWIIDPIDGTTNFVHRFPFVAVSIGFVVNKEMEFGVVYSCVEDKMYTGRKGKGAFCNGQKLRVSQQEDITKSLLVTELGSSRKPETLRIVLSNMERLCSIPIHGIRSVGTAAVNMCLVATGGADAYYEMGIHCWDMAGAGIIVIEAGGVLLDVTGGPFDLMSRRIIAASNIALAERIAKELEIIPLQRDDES
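Seeded CHO-M1 cells were dosed with compound at up to 46 uM, stimulated with carbachol for 30 min, then lysed in IP-One detection reagents. Higher IP1 lowers the TR-FRET signal.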
ALDH1A1 block: qHTS Assay for Inhibitors of Aldehyde Dehydrogenase 1 (ALDH1A1); Aldehyde dehydrogenase 1A1 (Homo sapiens), P00352; Purified ALDH1A1, NADH fluorescence, propionaldehyde substrate; Potency, µM (highest dose often 75.3 µM), inactives show top-dose activity, negative = inhibition, most hits filed as inhibitors; 220,000 tested, 7.3% active;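 further: potency means the concentration at half of the fitted maximal effect; plate controls were no enzyme wells and a reference inhibitor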
HPGD block: qHTS Assay for Inhibitors of HPGD (15-Hydroxyprostaglandin Dehydrogenase). Potency, µM, inactives show top-dose activity change, negative = inhibition, hits mostly inhibitors. 150,000 tested, 4.3% active. purified HPGD, NADH fluorescence kinetic, PGE2 substrate. 15-hydroxyprostaglandin dehydrogenase [NAD(+)] (Homo sapiens), P15428; further: potency means the concentration at half of the fitted maximal effect
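20 nM HPGD preincubated 15 min at room temperature with compound in 50 mM Tris-HCl pH 8, 0.01% Tween 20. Started with 1 mM NAD+ and 30 uM prostaglandin E2; NADH fluorescence (360/450 nm) read 5 times over 30-s intervals, last minus first.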
* marks the source's active call; other numbers are inactive results; ? = inconclusive; . = no result shown; [ ] = another dose, or the depositor's remark. Unless noted, the call rests on the fitted dose curve; in most records, active means well fitted inhibition curve with a large enough effect (not every such curve was filed as active); inconclusive means small, poorly fitted or top-dose-only effect, or another doubt; inactive means no such curve, though single readings can be large or run the other way. Unless noted, on the % scale 0 is the no-effect control and ±100 the full control effect.

SMILES	IMPase inh	ALDH1A1 block	HPGD block
COC(=O)N1CCC2(CCCN(C(=O)Nc3cccc(C#N)c3)C2)CC1	.	-8.3%	-27.2%
CCOC(=O)CNC(=O)c1cc(-c2ccccn2)nc2c(C)c(Cl)ccc12	.	7.1%	.
COC(=O)c1ccc(NC(=S)N2CCN(Cc3ccccc3Cl)CC2)cc1	.	-8.4%	.
Cc1ccc(C)c(NC(=S)NNC(=O)c2csc3c2CCC(C)C3)c1 (centres undefined)	-6.0	10µM*	-10.2%
COc1c2c(cc3c1C(CC(=O)c1c(O)c(OC)c4occc4c1OC)[N+](C)(C)CC3)OCO2 (centres undefined)	.	-12.1%	-7.4%
CC(C)(C)C(=O)Nc1cccc2[nH]ncc12	.	5.1%	.
CC(C)NC(=O)/C(C#N)=C/c1cccc(NC(=O)c2ccccc2Cl)c1	.	14.1µM*	-22.5%
Oc1ccc2ccccc2c1CN1CCN(c2ccccc2F)CC1	11.0	?	-26.4%
CCCCCN=c1ccn(Cc2ccccc2)c2ccccc12	18.9	-7.6%	-3.0%
CC(=O)Nc1ccc(/C=C(\C#N)C(=O)NCc2ccccc2)cc1	.	-9.3%	?
O=C1/C(=C/c2ccccc2O)SC(=S)N1Cc1cccnc1	.	7.51µM*	2.82µM*
NC(=S)Nc1cccc(F)c1	.	0.7%	.
COC(=O)C1=CN(c2cccc(C)c2)C=C(C(=O)OC)C1c1cc(OC)c(O)c([N+](=O)[O-])c1	3.5	-0.7%	15.8µM*
CCN(CCNC(=O)CN1CCN(Cc2ccc(Cl)cc2)C1=O)c1ccccc1	1.3	?	-4.8%
CN1CCc2cccc3c2C1Cc1ccc(O)c(O)c1-3 (centres undefined)	.	?	5.01µM*
CC(=O)c1ccc(NC(=O)C2CC(=O)N(Cc3ccccc3)C2)cc1 (centres undefined)	0.7	14.1µM*	-8.1%
COc1ccc(C(C[N+](=O)[O-])c2c(-c3ccccc3)cc3ccccn23)cc1 (centres undefined)	1.7	?	28.2µM*
O=C(NNC(=O)c1ccccc1Br)c1ccc(Cl)cc1	4.8	1.5%	-13.7%
COc1ccc(NC(=O)CC2C(=O)N(C)C(=S)N2Cc2ccco2)cc1 (centres undefined)	.	12.9%	-13.2%
O=C(NCC1OCCc2ccccc21)c1ccc(NC(=O)c2cccc(Br)c2)cc1 (centres undefined)	-23.8	5.4%	.
Cc1ccc2cc(CCNC(=O)c3ccc(Br)o3)c(=O)[nH]c2c1	7.4	?	28.2µM*
O=C(Nc1nnc(SCc2ccc(F)cc2)s1)C1CC(=O)N(c2ccc3c(c2)OCCO3)C1 (centres undefined)	10.2	-11.8%	?
CCc1ccccc1NC(=O)CC1CS(=O)(=O)CC1CC(=O)Nc1ccccc1CC (centres undefined)	-1.1	11.2%	-1.4%
COc1ccc(OC)c(/C=N/n2c(-c3n[nH]c4c3CCC4)n[nH]c2=S)c1	.	-4.1%	.
COc1cc(/C=N/N(C)C)ccc1OC(=O)c1cccs1	.	-3.9%	.
SMILES	IMPase inh	ALDH1A1 block	HPGD block
Cc1ccc(C)c(N2CCN(CCCNC(=O)Cn3cc4c(n3)CCCCC4)CC2)c1	11.8	6.2%	-1.7%
CN1CCN(C2=C(Cl)C(=O)N(c3cccc(Cl)c3)C2=O)CC1	6.2	?	-1.4%
COc1ccc(CNn2c(-c3cccs3)nc3ccccc3c2=O)cc1OC	.	25.1µM*	.
O=C(Nc1cccc(NC(=O)c2ccccc2Cl)c1)c1cccc(Br)c1	-7.0	.	.
Cc1nnc(N/N=C/c2ccc(O)c([N+](=O)[O-])c2)[nH]c1=O	8.0	-7.8%	-10.2%
N[C@H](Cc1ccc(O)c(O)c1)C(=O)O	.	?	-23.4%
CN1CCN(c2ncnc3ccc(-c4cccc(C#N)c4)cc23)CC1	.	10µM*	.
COc1ccccc1NC(c1cccnc1)c1ccc2cccnc2c1O (centres undefined)	9.2	2.51µM*	-15.3%
COc1ccc2nc(-c3cccc(N)c3)[nH]c2c1	-14.6	-7.1%	?
CCOc1cc(C2C(C#N)=C(N)Oc3n[nH]c(C)c32)ccc1OCCN1CCOCC1 (centres undefined)	11.1	?	-10.1%
CCN(C(=O)COC(=O)c1cccnc1Nc1cccc(C(F)(F)F)c1)C1CCS(=O)(=O)C1 (centres undefined)	.	0.1%	?
O=c1c2ccccc2nc2n1CC/C2=C/N1CCN(c2cccc(C(F)(F)F)c2)CC1	17.9	3.98µM*	.
O=[N+]([O-])c1cccnc1N1CCC(c2cc(-c3ccc(Cl)cc3Cl)n[nH]2)CC1	8.0	-0.1%	-14.6%
CC(=O)c1cccc(NC(=O)c2ccoc2C)c1	.	-2.3%	.

Screens as filed in PubChem BioAssay.
